According to ChEMBL document CHEMBL5308504, “Tm Shift (DSF) assay results for EUbOPEN Chemogenomics Library” (2023):

Assays:
Details in all cases: Compound concentration 20.0 uM, Protein concentration 2.0 uM, Result type QC Liability
[1] = target: Tyrosine-protein kinase ABL1 (Homo sapiens) (UniProt P00519)
[2] = target: Cyclin-dependent kinase 2 (Homo sapiens) (UniProt P24941)
[3] = target: Casein kinase I isoform delta (Homo sapiens) (UniProt P48730)
[4] = target: Glycogen synthase kinase-3 beta (Homo sapiens) (UniProt P49841)
Sequence of Glycogen synthase kinase-3 beta (Homo sapiens) (P49841 whole entry, looked up): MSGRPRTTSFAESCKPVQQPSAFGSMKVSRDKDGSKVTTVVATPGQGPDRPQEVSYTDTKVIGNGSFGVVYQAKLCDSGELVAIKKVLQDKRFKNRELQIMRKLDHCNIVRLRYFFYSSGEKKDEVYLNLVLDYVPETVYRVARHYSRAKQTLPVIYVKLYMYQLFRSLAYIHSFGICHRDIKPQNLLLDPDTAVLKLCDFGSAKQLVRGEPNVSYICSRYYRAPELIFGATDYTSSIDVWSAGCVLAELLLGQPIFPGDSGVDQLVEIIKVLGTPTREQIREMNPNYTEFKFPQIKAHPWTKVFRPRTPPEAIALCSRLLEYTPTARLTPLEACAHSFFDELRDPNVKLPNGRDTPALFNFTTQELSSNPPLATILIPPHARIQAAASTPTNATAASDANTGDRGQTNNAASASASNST

[5] = target: Mitogen-activated protein kinase 1 (Homo sapiens) (UniProt P28482)
Sequence of Mitogen-activated protein kinase 1 (Homo sapiens) (P28482 whole entry): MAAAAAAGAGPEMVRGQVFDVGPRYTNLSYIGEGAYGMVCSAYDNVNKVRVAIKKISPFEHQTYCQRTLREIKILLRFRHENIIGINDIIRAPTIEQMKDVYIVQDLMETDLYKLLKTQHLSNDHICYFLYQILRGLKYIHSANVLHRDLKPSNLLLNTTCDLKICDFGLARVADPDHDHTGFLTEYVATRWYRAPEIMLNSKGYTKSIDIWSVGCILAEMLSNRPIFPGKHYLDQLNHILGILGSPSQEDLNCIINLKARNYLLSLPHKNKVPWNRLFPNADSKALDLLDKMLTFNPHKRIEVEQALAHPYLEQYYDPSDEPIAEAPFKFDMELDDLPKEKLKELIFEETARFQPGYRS

[6] = target: T1, Aurora kinase A (Homo sapiens) (UniProt O14965)
T1 sequence (whole entry): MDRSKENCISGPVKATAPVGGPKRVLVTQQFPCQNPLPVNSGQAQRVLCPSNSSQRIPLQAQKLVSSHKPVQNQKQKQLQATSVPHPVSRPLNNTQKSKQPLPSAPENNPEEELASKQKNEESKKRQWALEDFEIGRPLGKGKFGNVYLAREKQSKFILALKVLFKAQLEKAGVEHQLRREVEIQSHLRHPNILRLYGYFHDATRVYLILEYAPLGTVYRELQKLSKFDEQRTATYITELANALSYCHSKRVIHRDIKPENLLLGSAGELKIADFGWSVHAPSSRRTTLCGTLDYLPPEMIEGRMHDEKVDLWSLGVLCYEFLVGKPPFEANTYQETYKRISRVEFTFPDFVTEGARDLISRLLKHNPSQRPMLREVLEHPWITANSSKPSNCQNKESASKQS

Sequence of Casein kinase I isoform delta (Homo sapiens) (P48730 whole entry, looked up, canonical isoform): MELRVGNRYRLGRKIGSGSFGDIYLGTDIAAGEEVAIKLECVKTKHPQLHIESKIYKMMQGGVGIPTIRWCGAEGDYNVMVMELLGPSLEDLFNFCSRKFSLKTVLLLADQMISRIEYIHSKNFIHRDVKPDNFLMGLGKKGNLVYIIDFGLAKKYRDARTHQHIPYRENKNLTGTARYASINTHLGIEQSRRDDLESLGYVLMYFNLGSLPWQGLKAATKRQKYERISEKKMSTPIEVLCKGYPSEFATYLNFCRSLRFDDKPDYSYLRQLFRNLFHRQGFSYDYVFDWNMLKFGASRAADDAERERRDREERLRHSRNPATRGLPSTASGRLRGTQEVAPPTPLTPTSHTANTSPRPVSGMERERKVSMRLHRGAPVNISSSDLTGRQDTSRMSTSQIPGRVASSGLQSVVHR
Sequence of Tyrosine-protein kinase ABL1 (Homo sapiens) (P00519 whole entry): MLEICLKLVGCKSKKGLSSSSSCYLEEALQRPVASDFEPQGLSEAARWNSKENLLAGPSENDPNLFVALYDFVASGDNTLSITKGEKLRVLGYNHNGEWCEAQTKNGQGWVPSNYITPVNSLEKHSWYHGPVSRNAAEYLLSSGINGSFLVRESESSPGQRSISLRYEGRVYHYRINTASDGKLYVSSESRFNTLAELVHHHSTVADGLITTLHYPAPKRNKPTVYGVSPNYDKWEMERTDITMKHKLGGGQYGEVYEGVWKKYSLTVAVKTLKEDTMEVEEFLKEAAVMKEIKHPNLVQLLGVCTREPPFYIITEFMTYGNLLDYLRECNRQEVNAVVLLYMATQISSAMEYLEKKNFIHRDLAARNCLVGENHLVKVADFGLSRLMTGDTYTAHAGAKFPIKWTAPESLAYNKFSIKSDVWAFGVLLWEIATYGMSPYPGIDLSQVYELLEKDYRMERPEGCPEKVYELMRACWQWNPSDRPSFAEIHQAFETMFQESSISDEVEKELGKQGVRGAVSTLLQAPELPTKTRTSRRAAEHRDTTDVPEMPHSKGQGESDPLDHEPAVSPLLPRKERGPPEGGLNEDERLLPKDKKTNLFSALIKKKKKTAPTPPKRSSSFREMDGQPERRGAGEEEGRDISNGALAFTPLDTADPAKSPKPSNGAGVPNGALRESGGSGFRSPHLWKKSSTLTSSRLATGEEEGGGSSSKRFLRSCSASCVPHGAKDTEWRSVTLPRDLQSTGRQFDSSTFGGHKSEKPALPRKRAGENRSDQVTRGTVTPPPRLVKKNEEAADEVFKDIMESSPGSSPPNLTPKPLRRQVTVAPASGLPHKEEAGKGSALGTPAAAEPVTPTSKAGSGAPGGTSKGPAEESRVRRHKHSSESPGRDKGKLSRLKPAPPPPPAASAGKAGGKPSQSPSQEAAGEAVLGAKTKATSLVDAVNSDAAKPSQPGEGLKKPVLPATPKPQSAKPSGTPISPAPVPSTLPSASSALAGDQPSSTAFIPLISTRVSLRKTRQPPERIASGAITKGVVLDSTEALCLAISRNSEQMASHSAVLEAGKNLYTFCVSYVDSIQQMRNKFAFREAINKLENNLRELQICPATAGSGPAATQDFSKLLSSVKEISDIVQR

| Compound | ΔTm [1] [°C] | ΔTm [2] [°C] | ΔTm [3] [°C] | ΔTm [4] [°C] | ΔTm [5] [°C] | ΔTm [6] [°C] |
| --- | --- | --- | --- | --- | --- | --- |
| O=C(NCc1ccc(F)cc1)C1CCN(S(=O)(=O)c2cc(Cl)cc(Cl)c2)CC1 | 0.04 | -0.1 | 0.71 | -0.45 | 0 | 0.52 |
| COCCN(C)c1ccc(NC(=O)/C=C(\C)c2ccc3ccccc3c2)c(C(=O)O)c1 | -1.57 | 1.03 | 1.4 | 2.78 | -0.17 | 1.7 |
| CC1CN(CC(=O)N2CC(C)(C)c3nc(CO)c(Cc4ccc(F)cc4)cc32)C(CN2CCOCC2C)CN1 (stereo unspecified) | 0.01 | 0.68 | 0.32 | -1.07 | 0.17 | -1.32 |
| CCN(C)S(=O)(=O)Nc1cccc(-c2ccc3c(NC(=O)C4CC4)n[nH]c3c2)c1 | 4.16 | 3.52 | 0.06 | 3.82 | 0.42 | 4.06 |
| Cn1cc(NC(=O)c2ccc3nc4n(c3c2)CCCNC4=O)nc1C(=O)NC1CCCC1 | 1.61 | 0.41 | 0.38 | -0.59 | 0.46 | 0.5 |
| CCS(=O)(=O)c1ccc(OC)c(Nc2ncc(-c3cccc(F)c3)o2)c1 | 2.1 | 0.14 | -0.13 | -1.15 | 0.11 | 0.2 |
| CN1C(=O)[C@@H](NC(=O)c2cc(Cc3ccccc3)on2)COc2ccccc21 | -2.16 | -0.24 | -4.18 | -4.43 | -1.79 | -1.24 |
| C[C@@H](Oc1cc(-n2cnc3ccc(OC4CCN(C)CC4)cc32)sc1C(N)=O)c1ccccc1Cl | 1.32 | -0.97 | 0.23 | 1.25 | 0.3 | 0.44 |
| CCc1ccccc1C(=O)Nc1n[nH]c2c(C)c(F)c(C3C(C#N)=C(C)N(C)C(C)=C3C#N)cc12 | 0.41 | 1.35 | 0.67 | 8.17 | 0.38 | 5.56 |
| Fc1ccc(Cl)cc1-c1nc(Nc2ccncc2)c2nccnc2n1 | 0.4 | 1.19 | 2.24 | 0.58 | 0.56 | -0.16 |
| C[C@@H]1CN(CC(=O)N2CC(C)(C)c3nc(CO)c(Cc4ccc(F)cc4)cc32)[C@@H](CN2CCOC[C@H]2C)CN1 | 0.35 | 0.82 | -0.16 | -0.02 | 0.01 | -0.39 |
| Cc1n[nH]c2ncc(C(=O)N3CCC[C@H]3c3ccc(Cl)cc3)cc12 | 0.42 | 0.82 | 0.12 | 7.82 | 0.69 | 0.03 |
| CC(C)C[C@H](NC(=O)[C@@H](O)[C@H](N)Cc1ccccc1)C(=O)O | -0.05 | 1.32 | 0.13 | 0.33 | 0.15 | -0.07 |
| C=CC(=O)Nc1ccc(C(=O)Nc2[nH]nc3c2CN(C(=O)N[C@H](CN(C)C)c2ccccc2)C3(C)C)cc1 | 4.89 | 3.53 | 1.06 | 6.48 | 6.56 | 7.89 |
| CN1CCN(C(=O)c2ccc(N(C)c3ncc(C(F)(F)F)c(N[C@@H]4CCC[C@@H]4C(N)=O)n3)cc2)CC1 | -0.2 | 0.48 | 0.31 | 0.51 | 0.25 | -0.13 |
| Nc1ncc2c(n1)-c1c([nH]c3ccc(C4CC4)cc13)CCCC2 | 0.19 | -0.43 | -0.06 | 2.09 | 0.41 | -0.12 |
| CP(C)(=O)c1ccc(CNC(=O)C2CCN(S(=O)(=O)c3cc(Cl)cc(Cl)c3)CC2)cc1 | 0.74 | 0.5 | 0.35 | -0.16 | 0.45 | -0.19 |
| CCC(=O)N[C@@H]1CC[C@H](C(=O)N(C)c2ccc(-c3nc4ccccc4o3)cc2)C1 | 0.73 | 0.64 | 0.6 | -0.1 | 0.12 | 0.03 |
| CC(C)Oc1ccc(Cc2ccc(NC3=NCCN3)cc2)cc1 | 0.13 | 0.19 | -0.09 | -0.57 | -0.5 | -0.48 |
| N#CN1CC[C@@H](C(=O)Nc2nc3c(s2)CN(C(=O)CN=[N+]=[N-])CC3)C1 | 0.86 | 0.33 | 0.49 | -0.33 | 0.62 | -0.54 |
| CC1(C)Oc2ncnc(N)c2N=C1c1ccc([C@H]2CC[C@H](CC(=O)O)CC2)cc1 | 0.89 | 0.57 | -0.19 | 0.61 | 0.18 | 0.25 |
| CNC(=O)c1c(F)cccc1Nc1nc(Nc2cc3c(cc2OC)CCN3C(=O)CN(C)C)nc2[nH]ccc12 | -0.29 | 0.06 | 1.14 | -0.64 | 1 | 0.07 |
| Cn1c(C(=O)N[C@@H](CO)c2ccc(C(=O)O)cc2)cc2cc(Cl)ccc21 | -0.2 | 0.54 | 0.58 | 0.38 | -0.04 | 0.34 |
| Cc1ncsc1-c1ccc(CNC(=O)[C@@H]2C[C@H](O)CN2C(=O)[C@@H](NC(=O)C2(F)CC2)C(C)(C)C)c(OCCOc2ccc(CN3CCN(c4cc(-c5ccccc5O)nnc4N)CC3)cc2)c1 (relative stereo) | 0.51 | 2.76 | 6.03 | 0.29 | 0.5 | 3.42 |
| COc1ccc(C(F)(F)F)cc1NC(=O)Nc1ccc(Oc2cc(C)nc(N)n2)c2ccccc12 | 5.29 | 1.11 | 0.31 | 1.99 | 0.06 | -0.77 |
| C/C=C1\C(=O)CC2C3CCC4=CC(=O)CC[C@]4(C)C3CC[C@]12C (stereo partly specified) | 0.07 | -0.3 | 0.63 | -1.05 | 0.47 | -1.78 |

| Compound | ΔTm [1] [°C] | ΔTm [2] [°C] | ΔTm [3] [°C] | ΔTm [4] [°C] | ΔTm [5] [°C] | ΔTm [6] [°C] |
| --- | --- | --- | --- | --- | --- | --- |
| CC(=O)Nc1c(F)cc(C(=O)N[C@H]2CC[C@H](O)CC2)cc1O[C@@H](C)c1ccccc1 | 0.21 | 0.97 | -0.03 | -0.82 | 0.43 | -0.15 |
| CC(C)N(CCCCOCC(=O)O)c1cnc(-c2ccccc2)c(-c2ccccc2)n1 | 0.75 | -0.83 | 0.48 | 0.74 | -0.32 | -1.44 |
| CC(C)[C@H](CO)Nc1nc(Nc2ccc(C(=O)O)c(Cl)c2)c2ncn(C(C)C)c2n1 | 6.07 | 9.51 | 2.59 | 2.37 | 4.14 | 7.69 |
| Cc1ncsc1-c1ccc(CNC(=O)[C@@H]2C[C@@H](O)CN2C(=O)[C@@H](NC(=O)CCCCNC(=O)c2ccc(-c3ccc(N4CCN(C)CC4)c(NC(=O)c4c[nH]c(=O)cc4C(F)(F)F)c3)cc2)C(C)(C)C)cc1 | -3.44 | 1.06 | 0.88 | -0.58 | -2.62 | 0.62 |
| Cc1cc(-c2ccnc(Nc3cnn(C)c3)n2)ccc1CNC(=O)N1CC(OC(C)C)C1 | 6.49 | 1.31 | 0.77 | 0.38 | 0.39 | 8.06 |
| CC(C)(O)CNC(=O)N1C(=O)N(c2cccc(C(F)(F)F)c2)C2=C(C(=O)CC2)[C@H]1c1ccc(C#N)cc1 | 0.05 | 0.79 | 0.12 | 0.33 | -0.03 | 0.08 |
| CC/C(=C(\c1ccccc1)c1ccc(OCCN(C)C)cc1)c1ccccc1 | -1.51 | -1.86 | 0.3 | -1.42 | -0.3 | -2.91 |
| Cc1c(CCC(=O)O)cccc1NC(=O)[C@@H](c1ccc(-c2cncc(Cl)c2)c(F)c1)C1CCCC1 | 1.34 | -0.35 | -0.06 | 0.61 | -0.61 | 4.78 |
| CN1C(=O)c2c(nn(Cc3ccc(-c4cccc(F)n4)cc3)c2Nc2ccccc2)N2C1=N[C@@H]1CCC[C@@H]12 | 0.4 | 0 | 0.16 | 3.99 | -0.56 | -0.49 |
| Cc1cc(OC2CCS(=O)(=O)CC2)cc(C)c1-c1cccc(COc2ccc(C(=O)O)c(F)c2)c1 | 0.14 | -1.08 | 0.23 | -0.54 | 0.7 | -1.19 |
| CS(=O)(=O)CCNCc1ccc(-c2ccc3ncnc(Nc4ccc(OCc5cccc(F)c5)c(Cl)c4)c3c2)o1 | 0.09 | 0.9 | 0.12 | -0.86 | 0.56 | -0.38 |
| CC(=O)c1ccc2c(c1)/C(=C(/NC1CCN(C)CC1)c1ccc3c(c1)OCO3)C(=O)N2 | 0.16 | 4.87 | 2.46 | 15.5 | 0.57 | 0.78 |
| Cn1ccc(Cn2cnc(-c3ccc(F)cc3)c2-c2ccnc3[nH]ccc23)n1 | 0.71 | 0.42 | 6.32 | -0.53 | 0.21 | -0.97 |
| C[C@@H]1CC(=O)N(C2CC2)N=C1c1ccc(NC(=O)N2Cc3ccncc3C2)cc1 | 0.36 | 0.35 | 0.2 | -0.86 | 0.29 | 0.22 |
| CN(C)C(=O)Cn1cc(-c2ccc(-c3nnc4ccccn34)cc2)cn1 | -0.4 | 0.44 | 0.44 | -0.7 | 0.27 | -0.04 |
| O=C(Nc1ccc(Cl)c(-c2ccccn2)c1)c1cccc(COc2ccc(Br)cc2CNCCO)c1 | 0.35 | -0.21 | 0.55 | -0.89 | -0.69 | -0.51 |
| COc1ccccc1N1CCN(c2ncnc3c2cnn3-c2ccccc2)CC1 | 0.32 | -0.17 | 0.84 | -0.28 | -0.07 | -0.16 |
| Nc1nccc(-c2c(-c3ccc(F)cc3)ncn2C2CCN(Cc3ccon3)CC2)n1 | 0.7 | 0.23 | 10.1 | 6.87 | 0.36 | -0.88 |
| Cc1nc2ccccc2c(-c2ccc3c4c(ccnc24)CCO3)c1[C@H](OC(C)(C)C)C(=O)O | -0.44 | 0.2 | 0.28 | -0.88 | 0.3 | -0.03 |
| Cn1c(Nc2c(Cl)cccc2Cl)nc2ccc3nc[nH]c(=O)c3c21 | 9.85 | 0.91 | 0.64 | 1.08 | 0.09 | 1.49 |
| CCc1nc(C2CCC2)n2nc(-c3ccccc3)[nH]c(=O)c12 | 0.18 | 1.98 | 0.4 | 1.45 | 0.11 | 1.13 |
| COc1ccc(-c2c(-c3ccccc3)oc3ncnc(O[C@H](C)CCCCC(=O)O)c23)cc1 | -0.07 | -2.59 | -0.84 | -2 | -3.65 | 5.26 |
| CC(C)(C)c1cc(NC(=O)c2csc(Nc3ccc(Cl)cc3)n2)no1 | -0.19 | 0.91 | 1.05 | -2.8 | -3.27 | 1.67 |
| CC#CC(=O)N1CCN(c2nc(-c3ccc(Oc4ccccc4)cc3)c(C(N)=O)s2)CC1 | -0.27 | -1.44 | -8 | -2.57 | -9.83 | -1.3 |
| Cc1c(-c2c(F)cc(C(N)=O)c3[nH]c4c(c23)CC[C@H](C(C)(C)O)C4)cccc1-n1c(=O)c2cccc(F)c2n(C)c1=O | 3.83 | 0.48 | 0.11 | 0.79 | -0.33 | 10.9 |
